A selection: hits, their analogues and other compounds. The true share with any hit is near 5.7%.
GLP-1R agonist = GLP-1 receptor (human) agonism. P43220. HEK293 GLP-1R CRE-luciferase, luminescence, 4-6 h; cells express a hypersensitive GLP-1R form. Potency, µM (highest dose often 45.6 µM), for inactives: at the highest dose activation, usual class: activators. 380,000 compounds, 0.007% hits. AID 624172; further: potency means the concentration at half of the fitted maximal effect; % of control where 0% means no effect
Target sequence (P43220 whole entry, looked up): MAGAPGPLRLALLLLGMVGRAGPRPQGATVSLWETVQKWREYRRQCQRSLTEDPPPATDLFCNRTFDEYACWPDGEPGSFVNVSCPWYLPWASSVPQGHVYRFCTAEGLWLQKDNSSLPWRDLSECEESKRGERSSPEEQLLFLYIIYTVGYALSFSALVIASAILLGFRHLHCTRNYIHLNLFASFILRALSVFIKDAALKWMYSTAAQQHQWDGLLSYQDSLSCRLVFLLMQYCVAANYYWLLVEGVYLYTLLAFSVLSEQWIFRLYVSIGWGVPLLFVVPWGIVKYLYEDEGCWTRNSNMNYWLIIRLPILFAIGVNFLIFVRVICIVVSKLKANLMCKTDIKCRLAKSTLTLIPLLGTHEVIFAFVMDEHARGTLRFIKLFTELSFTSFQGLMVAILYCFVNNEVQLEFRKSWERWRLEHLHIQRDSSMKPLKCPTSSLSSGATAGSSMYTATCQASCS
ClpP mod = qHTS Assay for Activators of ClpP; purified B. subtilis ClpP, FRET peptide cleavage, 20 min; AID 651965, 2013; ATP-dependent Clp protease proteolytic subunit (Bacillus subtilis (strain 168)), P80244; Potency, µM (highest dose often 57.5 µM), inactives show top-dose activity change, negative = active; 340,000 compounds, 1.9% hits; active means well fitted falling curve with a large enough effect; inconclusive means small, poorly fitted or top-dose-only effect; inactive means no such curve, though single readings can be large or run the other way; further: potency means the concentration at half of the fitted maximal effect; the source files actives as falling curves though it sought activators and does not explain the sign; nearly all actives have a fitted effect of over 65% in size
Target sequence (P80244 whole entry, looked up): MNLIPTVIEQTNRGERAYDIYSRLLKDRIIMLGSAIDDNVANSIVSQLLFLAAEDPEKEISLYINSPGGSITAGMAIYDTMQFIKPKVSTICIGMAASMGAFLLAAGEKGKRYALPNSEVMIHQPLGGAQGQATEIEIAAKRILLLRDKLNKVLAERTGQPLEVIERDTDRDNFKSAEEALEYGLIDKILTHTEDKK
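Purified B. subtilis ClpP, 10 microg/mL final in Tris/HCl pH8 with KCl, BSA, glycerol and Tween-20, cleaved an Abz/nitrotyrosine-quenched decapeptide. Fluorescence (ex 320, em 430) was read at 0 and 20 min at room temperature. Delta was normalized to 5.8 microM ADEP and DMSO/no-enzyme controls.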
GLP1R inv ag = inverse agonists of human GLP-1 receptor. P43220. HEK293 GLP-1R CRE-luciferase, luminescence, 24 h; GLP-1R form is constitutively active. 410,000 compounds, 1.6% hits. Potency, µM (titrated, usually from 38.3 µM), without a hit: at the top dose activity change, negative = inhibition, usual class: inhibitors; further: potency means the concentration at half of the fitted maximal effect; on the % scale 0 is the no-effect control and ±100 the full control effect; nearly all actives have a fitted effect of over 55% in size
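Stable HEK293 clone (constitutively active GLP-1R + cAMP-response luciferase); 200 cells/uL plated, 12 h pre-culture, compound 24 hr, 37 deg C/5% CO2; detection reagent 12 min RT; luminescence.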
GLP1R cytotox = cytotoxicity in counter-screen for GLP-1R inverse agonists | Potency, µM (titrated, usually from 38.3 µM), for the others: at the highest dose activity change, negative = inhibition, usual class: inhibitors | 410,000 compounds, 0.13% hits | AID 624418 | HEK293 cAMP-luciferase reporter cells, luminescence, 24 h;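 further: loss of luciferase light is scored as toxicity; potency means the concentration at half of the fitted maximal effect; on the % scale 0 is the no-effect control and ±100 the full control effect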
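Luminescence readout: signal drop marks cytotoxicity. Plated cells grew 12 h at 37 °C, 5% CO2, received 23 nL compound for 24 h, then got luciferase reagent, read after 12 min at RT.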
D3 antag = D3 dopamine receptor (human) antagonism. max response, negative = inhibition, %. P35462. AID 652054. 360,000 compounds, 2.5% hits. D3R cells, DiscoveRx beta-arrestin luminescence, antagonist mode; stronger effect = lower value; in the data active means max response below about -50%; inconclusive means no clear call, values can overlap the other calls; further: on the % scale 0 is the no-effect control and ±100 the full control effect
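Cells expressing the human receptor were seeded at 1500 cells/well, incubated overnight at 37 degrees C in 5% CO2, then exposed to library compounds with dopamine controls for 90 minutes at 37 degrees C before luminescent detection.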
DRD3 agonist = activates the human D3 dopamine receptor; P35462; D3R DiscoveRx beta-arrestin cells, luminescence, 90 min; max activation, %; 410,000 compounds, 0.58% hits; AID 652048; in the data active means max activation above about 30%; further: 0% is about no effect
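Agonist mode: compounds and dopamine controls were applied to plated cells for 90 min at 37 degrees C after an overnight attachment at 1500 cells/well. Luminescent read-out followed 30 - 60 minutes at room temperature with DiscoveRx detection reagent.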
An asterisk follows results filed as active; ? = inconclusive; · = no result shown; [ ] = remark or other dose. Unless noted, the call rests on the fitted dose curve; in most records, active means well fitted curve in the direction sought with a large enough effect; inconclusive means small, poorly fitted or top-dose-only effect, or another doubt; inactive means no such curve, though single readings can be large; an effect the other way counts as inactive or inconclusive.

SMILES | GLP-1R agonist | ClpP mod | GLP1R inv ag | GLP1R cytotox | D3 antag | DRD3 agonist
O=C1C(Cl)=C(NC(=O)c2ccccc2)C(=O)C(Cl)=C1NC(=O)c1ccccc1 | -2% | -3% | ? | ? | -71* | -37
COc1ccc(CC2(c3ccccc3)NC(=O)NC2=O)cc1 (stereo not drawn) | 10% | · | ? | -16% | 16 | 3
O=C(c1cc(COc2ccc(F)cc2Cl)on1)N1C[C@H]2CC[C@H]1C2 | 11% | 28µM* | ? | 5% | -6 | -1
O=C(c1cn(CCOc2ccccc2F)c2ccccc12)C1CCCCC1 | · | -1% | -17% | -4% | · | 7
COC(=O)c1cc(C(=O)N2CCN(c3ncccn3)CC2)cc([N+](=O)[O-])c1 | 7% | · | 0% | -5% | 1 | -7
COC(=O)Nc1ccc(S(=O)(=O)N2CCC(C(=O)N(C)C3CCCCC3)CC2)cc1 | -5% | 13µM* | -6%[0.307 µM] | -2%[0.307 µM] | -15 | -2
COc1cccc(-n2c(=O)c3c(C)c(C(=O)N(C)C)sc3n(CC(=O)Nc3ccc(C)cc3Cl)c2=O)c1 | · | -3% | 8% | 3% | · | -4
CN1/C(=C\C=C2/SC(=S)NC2=O)C(C)(C)c2ccccc21 | 5% | -2% | ? | ? | -53* | -8
O=c1nc2c(-c3ccc(F)cc3Cl)n[nH]n2c2ccccc12 | · | 5% | 45% | 1% | · | 8
COC1CCCCC1NS(=O)(=O)c1ccccc1 (stereo not drawn) | -11% | 28µM* | 6% | 6% | 11 | -1
CC1CCN(S(=O)(=O)c2ccc(S(=O)(=O)N3CCCC3)cc2)CC1 | -2% | 0% | 3% | -1% | 6 | 34*
O=C(c1nc(-c2ccc(Cl)cc2)n2c1CCCCC2)N1CCN(c2ccccc2F)CC1 | · | 1% | ? | -13% | · | 11
COc1cccc(-c2cc3nc(-c4ccccc4)cc(N4CCC5(CC4)OCCO5)n3n2)c1 | 7% | 16µM* | 0% | 3% | 42 | 14
O=C(Nc1ccc(S(=O)(=O)N2CCCCC2c2cccnc2)cc1)c1ccc(Br)cc1 (stereo not drawn) | · | 3% | 10µM* | -19% | · | 1
COc1cccc(-c2cnc(C(O)c3ccc(CN4CCCC4)cc3)[nH]2)c1 (stereo not drawn) | -2% | -1% | 14% | 3% | -20 | -2
C#CCn1c(=NC(=O)CSC(C)=O)sc2cc(F)ccc21 | 5% | -12% | 3.5µM* | ? | -2 | 0
CN(C)c1ccc(/C=C/c2nc3ccccc3s2)c(Cl)c1 | · | 0% | · | · | · | ·
CC(C)NC(=O)c1ccc(CN2CCC(Cc3ccccc3)CC2)cc1 | -2% | · | 8% | 4% | -80* | -24
CC(C)(C)c1ccc(OCC(O)CN2CCN(C(=O)c3ccccc3)CC2)cc1 (stereo not drawn) | 6% | -7% | 10µM* | -11% | 13 | -11
Cc1ccc(CCNC(=O)c2ccc3c(c2)nc2n3CCOC2)cc1 | · | 0% | 2% | 5% | · | 3
Cc1[nH]n2c(=O)c3c(nc2c1-c1ccc(Cl)cc1)CCC3 | -19% | 25µM* | 1% | 3% | -87* | -13
Cc1ccc(CNC(=O)Cn2cc(S(=O)(=O)Cc3ccccc3F)c3ccccc32)cc1 | · | 5% | ? | -12% | · | 4
CC(=O)N1N=C(c2ccccc2)CC1c1ccc(F)cc1 (stereo not drawn) | 3% | -5% | -28% | 3% | -4 | -4
COc1ccccc1C(=O)Nc1cc(Cl)ccc1O | -16% | -7% | 1% | 5% | 0 | -5
O=C(CN1CCN(c2ccc(O)cc2)CC1)Nc1cc([N+](=O)[O-])ccc1Cl | -3% | 16µM* | ? | -20% | -12 | 4
SMILES | GLP-1R agonist | ClpP mod | GLP1R inv ag | GLP1R cytotox | D3 antag | DRD3 agonist
Cc1ccc(S(=O)(=O)c2c(N)n(CCCN(C)C)c3nc4ccccc4nc23)cc1 | 16% | 4% | ? | -17% | 10 | -15
O=C(CSc1nnc(CNC(=O)c2ccc(F)cc2)o1)NCc1ccccc1Cl | 0% | 1% | -12% | -6% | -17 | 0
CCc1ccc(NC(=O)Cn2c(=O)n(CCCCC(=O)NCc3ccc4c(c3)OCO4)c(=O)c3ccccc32)cc1 | 0% | ? | 11% | 2% | · | 9
CCCCn1c(N)c(N(CCOC)C(=O)c2ccc(Cl)c(S(=O)(=O)N3CCCCC3)c2)c(=O)[nH]c1=O | -3% | 32µM* | 7% | 14% | 4 | -3
CC(=O)O[C@H]1C[C@@H]2CC[C@@H]3[C@H](CC[C@@]4(C)[C@H]3C[C@H](N3CC[N+](C)(C)CC3)[C@@H]4OC(C)=O)[C@@]2(C)C[C@@H]1N1CC[N+](C)(C)CC1 | · | · | · | · | · | 12
CCc1ccc([C@@H]2CC=C(C(=O)O)[C@H](c3ccc(C(C)(C)C)cc3)N2S(=O)(=O)c2ccc(C)cc2)cc1 | -5% | 3% | 13µM* | -11% | 27 | 31*
Cc1cccc(Cn2nc(C)n3c(cc4cc(C)ccc43)c2=O)c1 | · | -2% | 14% | 5% | · | 9
O=C(/C(=C(\O)c1ccccc1)c1nc2ccccc2[nH]1)c1ccccc1 | 10% | · | 10µM* | ? | 1 | 3
Cc1ccc(NC(=O)C(C)Oc2ccccc2)cc1S(=O)(=O)N1CCCCCC1 (stereo not drawn) | 3% | -7% | 13µM* | 3% | -1 | 0
COc1cc(/C=C/C(=O)Nc2nc3ccc(S(=O)(=O)N(C)C)cc3s2)cc(OC)c1OC | 9% | 7.9µM* | 12% | -3%[1.53 µM] | -2 | 6
COc1cc(CNC(=O)c2ccc3c(c2)N(C)C(=O)C2CCCCN32)cc(OC)c1OC (stereo not drawn) | · | -3% | 34% | -8% | · | -4
COc1ccc(S(=O)(=O)N2CCC(C(=O)Nc3ccc(Oc4ccccc4)cc3)CC2)cc1 | · | 2% | 7% | 0% | · | -12
COc1ccccc1CNC(=O)c1cnc2ccccn2c1=O | 12% | 4% | 21% | -3% | ? | -1
Cn1c(=O)c2[nH]c(C3CCC3)nc2n(C)c1=O | 1% | -6% | 11% | 24% | 4 | -4
CC(C)n1nc(-c2cc3cc(O)ccc3[nH]2)c2c(N)ncnc21 | · | · | · | · | · | -12
CCC(=O)NC(c1ccc(OC)cc1)c1c(O)ccc2ccccc12 (stereo not drawn) | -5% | 4% | 3.5µM* | -28% | ? | -3
Cc1cc(NC(=O)c2c(F)cccc2F)n(-c2nc3ccccc3[nH]2)n1 | -14% | -11% | ? | ? | -96* | 37*
CCCOc1cccn2c(N(C)C(=O)c3ccccc3F)c(CC)nc12 | 5% | 2% | -3% | 2% | -72* | -9
CCc1ccc(N2C(=O)N(CC(=O)C(C)(C)C)c3ccccc3S2(=O)=O)cc1 | 0% | 0% | 10% | -1% | · | 2
Cc1cc(C)nc(-n2nc(C)cc2NC(=O)CN2CCc3ccccc3C2)n1 | 10% | 0% | ? | 5µM* | -6 | -14
O=C(COc1ccccc1[N+](=O)[O-])Nc1ccc(N2CCN(C(=O)c3cccs3)CC2)cc1 | -5% | · | ? | ? | 73 | 34*
CCN(CCCNC(=O)c1ccc(Sc2ccc(F)cc2)c(NC(C)=O)c1)c1ccccc1 | · | -1% | ? | -3% | · | 10
